The sample as a whole holds a higher share of hits than the screen did.
ClpP mod: qHTS Assay for Activators of ClpP. ATP-dependent Clp protease proteolytic subunit (Bacillus subtilis (strain 168)), P80244. purified B. subtilis ClpP, FRET peptide cleavage, 20 min. Potency, µM (doses to about 57.5 µM). hit rate 1.9% among 340,000; active = well fitted falling curve with a large enough effect; inconclusive = small, poorly fitted or top-dose-only effect; inactive = no such curve, though single readings can be large or run the other way; note: the source files actives as falling curves though it sought activators and does not explain the sign; nearly all actives have a fitted effect of over 65% in size
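Buffer: 100 mM Tris/HCl pH8, 100 mM KCl, 0.05% low protease BSA, 2.5% glycerol, 0.01% Tween-20. ClpP 10 microg/mL final; 20 min RT; delta FRET normalized to ADEP and DMSO controls.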
p53 reactivation: mutant p53 re-activation in reporter cells; H1299 p53-A138V BP100-luciferase reporter, luminescence, 24 h; Potency, µM (top dose mostly 92.2 µM), actives largely listed as activators; hit rate 0.063% among 320,000; AID 504706; active = well fitted activation curve with a large enough effect; inconclusive = small, poorly fitted or top-dose-only effect; inactive = no such curve, though single readings can be large or run the other way; note: nearly all actives have a fitted effect of over 45% in size
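p53-null H1299 cells stably carrying temperature-sensitive p53-A138V and a BP100-luciferase reporter were pinned with compounds (4-point, 1:5 series) and held 24 hrs at 37 deg C. Luminescence was read 10 min after detection reagent.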
CXXC DNA block: blocks binding of human MLL CXXC domain to DNA; Q03164; MLL-CXXC / FITC-HOXA9 DNA fluorescence polarization; Potency, µM (top dose mostly 115 µM), most hits filed as inhibitors; hit rate 0.037% among 290,000; active = well fitted inhibition curve with a large enough effect in the polarisation, with a control signal flat, not every such curve was filed as active; inconclusive = small, poorly fitted or top-dose-only effect, or effect the other way, or a change in a side signal; inactive = no such curve, though single readings can be large or run the other way; the % refers to the polarisation
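Purified MLL-CXXC (added from a 7 uM solution) was preincubated 5 min at ambient with pinned compounds in 50 mM Tris-HCl pH 7.5, 50 mM NaCl, 1 mM DTT, 0.05% BSA. Fluorescein-labeled HOX-A9 DNA (50 nM solution) followed, 30 min, then polarization read.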
Menin MLL FP TR: displaces Texas Red mutant MLL peptide from human menin. O00255. Menin + Texas Red MLL mutant peptide, fluorescence polarization. Potency, µM (highest dose often 61.6 µM), usual class: inhibitors. hit rate 0.23% among 270,000. AID 1768; active = well fitted inhibition curve with a large enough effect in the polarisation, with a control signal flat, not every such curve was filed as active; inconclusive = small, poorly fitted or top-dose-only effect, or effect the other way, or a change in a side signal; inactive = no such curve, though single readings can be large or run the other way; the % refers to the polarisation
Target sequence (O00255 whole entry, looked up): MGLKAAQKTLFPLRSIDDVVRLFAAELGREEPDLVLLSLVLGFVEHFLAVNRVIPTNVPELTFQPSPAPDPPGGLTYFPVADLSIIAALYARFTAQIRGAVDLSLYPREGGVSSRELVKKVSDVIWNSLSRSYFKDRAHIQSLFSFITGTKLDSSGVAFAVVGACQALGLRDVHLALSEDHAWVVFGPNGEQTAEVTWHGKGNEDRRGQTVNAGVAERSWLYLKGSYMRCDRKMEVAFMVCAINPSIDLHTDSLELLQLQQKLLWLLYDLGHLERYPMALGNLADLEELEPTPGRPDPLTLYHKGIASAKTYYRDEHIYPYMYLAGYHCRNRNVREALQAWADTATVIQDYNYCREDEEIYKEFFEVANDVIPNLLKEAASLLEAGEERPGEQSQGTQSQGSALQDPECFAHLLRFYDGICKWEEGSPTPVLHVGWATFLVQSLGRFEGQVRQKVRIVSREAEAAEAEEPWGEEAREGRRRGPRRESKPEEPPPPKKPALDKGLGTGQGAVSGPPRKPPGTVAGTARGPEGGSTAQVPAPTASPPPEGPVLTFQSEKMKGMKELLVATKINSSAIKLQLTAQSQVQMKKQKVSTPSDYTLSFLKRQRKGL
Menin-MLL FL inh: displaces fluorescein MLL peptide from human menin. Fluorescence polarization, fluorescein-MLL peptide displacement from menin. FP activity change, % at 61.4 µM. 290,000 tested, under 10 active; active = well fitted curve in the direction sought with a large enough effect in the polarisation, not every such curve was filed as active; inconclusive = small, poorly fitted or top-dose-only effect, or effect the other way, or a change in a side signal; inactive = no such curve, though single readings can be large or run the other way; the % refers to the polarisation
Hits are given with their value; – = inactive; ? = inconclusive; · = no result shown; ! = not confirmed by another sample; [ ] = dose if it differs, or a comment.

SMILES | ClpP mod | p53 reactivation | CXXC DNA block | Menin MLL FP TR | Menin-MLL FL inh
CCOc1ccc(CCNC(=O)Cn2c(-c3cccs3)cc3cc(F)ccc32)cc1OCC | – | · | · | · | ·
C[C@H](N)C(=O)NCC(=O)N[C@H]1CSSC[C@@H](C(=O)O)NC(=O)[C@H](CO)NC(=O)[C@H]([C@@H](C)O)NC(=O)[C@H](Cc2ccccc2)NC(=O)[C@H]([C@@H](C)O)NC(=O)[C@H](CCCCN)NC(=O)[C@@H](Cc2c[nH]c3ccccc23)NC(=O)[C@H](Cc2ccccc2)NC(=O)[C@H](Cc2ccccc2)NC(=O)[C@H](CC(N)=O)NC(=O)[C@H](CCCCN)NC1=O | · | · | · | – | –
COc1cccc2[nH]c3c(Cl)ncnc3c12 | 16µM | – | – | ? | –
CCOc1cc(S(=O)(=O)NCc2ccccc2)c(OCC)cc1-n1cnnn1 | 31.6µM | · | · | · | ·
C[C@H]1Cc2c(-c3ccccc3)nc3c(c2CO1)CN(C(=O)c1cccnc1)CC3 | · | · | · | –[11.7 µM] | –[11.7 µM]
Cc1nc(-c2coc3c(CN(C)C)c(O)ccc3c2=O)cs1 | 32µM | – | – | ? | –
CCCCN(C(=O)C1CC(=O)N(Cc2ccc(C)cc2)C1)c1c(N)n(CCCC)c(=O)[nH]c1=O (stereo not given) | 22µM | – | · | · | ·
COc1ccc(OCC(=O)Nc2ccccc2N2CCCCC2)cc1 | – | – | – | · | ·
CCCN1CCN(CCCNC(=O)Cn2c(-c3cccs3)cc3cc(Cl)ccc32)CC1 | 32µM | · | · | · | ·
N#Cc1c2c(c(-c3ccco3)[nH]c1=O)CCCC2 | – | – | – | – | –
CCCC(=O)Nc1ccc2oc(=O)ccc2c1 | 25µM | – | – | – | –
C=CC[n+]1cccc2cc(Br)ccc21 | – | · | · | · | ·
CCCCc1c(C)c2ccc(OCC(C)=O)cc2oc1=O | 4µM | ? | – | – | –
C=CCNc1ncnc2c1[nH]c1ccc(Cl)cc12 | 28µM | – | – | – | –
COc1cc(OC)c2c(c1C(CCN1CCN(c3ccccc3)CC1)c1ccc(N(C)C)cc1)OC(=O)CC2c1ccc(N(C)C)cc1 (stereo not given) | · | · | · | – | –
COCCn1cc(C(=O)N2CCC(C)CC2)c2c3ccccc3n(C)c2c1=O | 16µM | – | – | ? | –
Cc1ccc(-n2nc(C)c3c(C(=O)NCCc4ccccc4)cc(C)nc32)cc1 | – | · | · | · | ·
Cc1ccc(C(C)(C)C)cc1S(=O)(=O)NC(=O)c1ccccc1 | · | – | – | – | –
COc1cccc(C(=O)Nc2ccc3c(c2)C(=O)N(CC2CCCO2)C3=O)c1 (stereo not given) | – | – | – | · | ·
Cc1nc2cc(NC(=O)CCS(=O)(=O)c3ccccc3)ccc2s1 | – | 32µM | – | – | –
N#Cc1c(NC2CCCCC2)nc(-c2ccco2)c2c1CCCC2 | 7.1µM | – | – | – | –
CCN1C(=O)[C@@H]2[C@H]3C(=CC[C@H]2C1=O)C(=O)[C@H]1OC1[C@H]3O (stereo not given in full) | · | · | · | –[11.7 µM] | –[11.7 µM]
COc1ccc(C(c2nnnn2CS(=O)(=O)c2ccc(C)cc2)N2CCN(c3ncccn3)CC2)cc1 (stereo not given) | 32µM | – | – | – | –
CC1=C(c2ccc(C)cc2)S(=O)(=O)N(Cc2ccc(C(=O)NCc3cccc(C)c3)cc2)C1=O | – | · | · | · | ·
COc1ccc(C2Nc3ccccc3C(=O)N2Cc2ccco2)cc1COc1ccc(NC(C)=O)cc1 (stereo not given) | 31.6µM! | – | – | – | –
SMILES | ClpP mod | p53 reactivation | CXXC DNA block | Menin MLL FP TR | Menin-MLL FL inh
CCc1ccc(OCCCSc2nc(-c3ccc(C(C)(C)C)cc3)nc3cc(=O)[nH]n23)cc1 | – | · | · | · | ·
CNc1ccc(C=C2c3ccccc3-c3ccccc32)cc1 | – | · | · | · | ·
CC(C)C[C@H](NC(=O)[C@H](CCCCN)NC(=O)[C@H](CCCNC(=N)N)NC(=O)[C@H](C)NC(=O)[C@H](CO)NC(=O)[C@H](CCCCN)NC(=O)[C@H](CCCNC(=N)N)NC(=O)[C@H](C)NC(=O)CNC(=O)[C@@H](NC(=O)[C@H](Cc1ccccc1)NC(=O)CNC(=O)CNC(=O)[C@@H](N)Cc1ccccc1)[C@@H](C)O)C(=O)N[C@@H](C)C(=O)N[C@@H](CC(N)=O)C(=O)N[C@@H](CCC(N)=O)C(=O)O | · | · | · | – | –
C(=C\c1cnc2ccccc2n1)/c1ccc2c(c1)OCO2 | – | · | · | · | ·
CC(C)C1N=C2c3ccccc3N=C(SCC(=O)NCc3ccc(Cl)cc3)N2C1=O (stereo not given) | – | · | · | · | ·
Cc1ccc(C2C3=C(CC(C)(C)CC3=O)Nc3n[nH]c(C)c32)cc1 (stereo not given) | 25µM | – | – | – | –
Cn1c(=O)c2sccc2n2c(CCCC(=O)Nc3ccc(Oc4ccccc4)cc3)nnc12 | – | · | · | · | ·
C[C@@H]1[C@H](c2ccccc2)OCCS(=O)(=O)N1Cc1ccccc1F | – | · | · | · | ·
CN(C(=O)C1CCOC1)c1nnc(-c2ccccn2)s1 (stereo not given) | – | ? | – | – | –
O=C(NCC1CCCO1)c1ccccc1 (stereo not given) | – | · | – | – | –
Cc1ccccc1OCC(=O)N1CCC2(CC1)CC(=O)c1ccccc1O2 | 28.2µM | – | · | · | ·
Cc1ccc2[nH]c3nc(NN)nnc3c2c1 | 28.2µM | – | – | – | –
Nc1cccc[n+]1C(c1ccnc2ccccc12)[n+]1ccccc1N | – | · | · | · | ·
CCCCNC(=O)CCC(=O)Nc1ccc2nc(N3CCN(C)CC3)cc(C)c2c1 | – | – | – | – | –
O=C(OCC(=O)c1c[nH]c2ccccc12)c1cc2ccccc2cc1O | 20µM | – | – | ? | –
O=c1[nH]c(Nc2ccccc2)cc2ccccc12 | 28µM | – | – | – | –
CC1(C)CC(=O)c2cc(OCC(=O)NCc3cccnc3)ccc2O1 | 25µM | – | – | – | –
C=C1C=C(C(F)F)n2ncc(C(=O)N3CCc4ccccc4C3)c2N1 | – | · | · | · | ·
Cc1ccc(NS(=O)(=O)c2ccc(Cl)c(C(=O)Nc3ccccc3-c3nc4ccccc4[nH]3)c2)cc1C | 35.5µM | – | – | ? | –
COc1ccc(NC(=O)c2ccccc2-c2ccc(C(F)(F)F)cc2)cc1S(=O)(=O)N1CCOCC1 | – | – | – | – | –
O=C(Nc1nc2c(s1)CN(Cc1ccccc1)CC2)c1cccc(S(=O)(=O)N2CCc3ccccc32)c1 | – | – | ? | 7.1µM | ?
O=C(COc1ccccc1C(=O)Nc1ccccc1)Nc1ccccc1Cl | – | · | · | · | ·
ONC(=Nc1ccc(Cl)cc1)c1ccc(Cl)cc1 | – | – | – | – | –
COc1cc(C2C3C(=O)N(c4ccccc4)C(=O)C3ON2c2ccccc2)cc(OC)c1OC (stereo not given) | – | – | – | – | –
CC(=O)Nc1ccn(C2OC(C(COC(C)=O)NC(=O)C(C)NC(=O)OC(C)(C)C)C(OC(C)=O)C2OC(C)=O)c(=O)n1 (stereo not given) | · | · | · | – | –
SMILES | ClpP mod | p53 reactivation | CXXC DNA block | Menin MLL FP TR | Menin-MLL FL inh
COc1cc(/C=C/c2cncc(/C=C/c3cc(OC)c(OC)c(OC)c3)c2)cc(OC)c1OC | – | · | · | · | ·
CC(C)(C)Nc1nc(Cl)nc(Nc2ccccc2)n1 | – | ? | – | – | –
Cc1ccc(NC(=O)CCC(=O)c2ccc(F)cc2)cc1Cl | 25µM | – | – | – | –
c1ccc(Sc2cccc3ccccc23)c(CNC2=NCCN2)c1 | 3.16µM | – | – | – | –
C/C(=N/NC(=O)CNC(=O)/C=C/c1ccco1)c1ccc(Cl)cc1 | 28µM | – | – | ? | –
CCCC(=O)Nc1ccc2oc(-c3cccnc3)nc2c1 | 16µM | – | – | – | –
O=C(Nc1ccccc1)c1ccccc1NC(=O)[C@H]1CCCC[C@H]1C(=O)O | – | · | – | – | –
O=C(c1cc2cc(Cl)cc(Cl)c2oc1=O)N1CCOCC1 | 22µM | ? | – | – | –
COCCn1c(-c2ccccc2Cl)nc2c(c(=O)c3ccccc3n2C)c1=O | 18µM | – | – | – | –
CC1CCN(C(=O)CSc2nc(N)c3c4c(sc3n2)CN(C)CC4)CC1 | 28µM | – | – | – | –
CCCCC(=O)Nc1ccc2oc(-c3cccnc3)nc2c1 | 18µM | ? | – | – | –
CCCCc1nc2c(c3c1C[C@H](C)OC3)CN(C(=O)C1CC1)CC2 | · | · | · | –[11.7 µM] | –[11.7 µM]

Compound activity: PubChem, National Center for Advancing Translational Sciences (NCATS)
